Assay results from ChEMBL document CHEMBL3988442, “University of Dundee, Small-Polar-MMV Screening Library” (2021).
Where “and” joins values, the source holds several entries; their conditions need not be identical. Equal values may be shown once. For part of these data: Entries with a potency or affinity are not part of this list.

Assays:
[1] = biological target: T1, Methionyl-tRNA synthetase, putative (Leishmania donovani (strain BPK282A1)) (UniProt E9BF75); test: Leishmania donovani Methionine tRNA synthetase (LdMetRS):v7. Dose response assay; type: functional; set-up: conc 80 nM, time 150 minutes
T1 sequence (whole entry): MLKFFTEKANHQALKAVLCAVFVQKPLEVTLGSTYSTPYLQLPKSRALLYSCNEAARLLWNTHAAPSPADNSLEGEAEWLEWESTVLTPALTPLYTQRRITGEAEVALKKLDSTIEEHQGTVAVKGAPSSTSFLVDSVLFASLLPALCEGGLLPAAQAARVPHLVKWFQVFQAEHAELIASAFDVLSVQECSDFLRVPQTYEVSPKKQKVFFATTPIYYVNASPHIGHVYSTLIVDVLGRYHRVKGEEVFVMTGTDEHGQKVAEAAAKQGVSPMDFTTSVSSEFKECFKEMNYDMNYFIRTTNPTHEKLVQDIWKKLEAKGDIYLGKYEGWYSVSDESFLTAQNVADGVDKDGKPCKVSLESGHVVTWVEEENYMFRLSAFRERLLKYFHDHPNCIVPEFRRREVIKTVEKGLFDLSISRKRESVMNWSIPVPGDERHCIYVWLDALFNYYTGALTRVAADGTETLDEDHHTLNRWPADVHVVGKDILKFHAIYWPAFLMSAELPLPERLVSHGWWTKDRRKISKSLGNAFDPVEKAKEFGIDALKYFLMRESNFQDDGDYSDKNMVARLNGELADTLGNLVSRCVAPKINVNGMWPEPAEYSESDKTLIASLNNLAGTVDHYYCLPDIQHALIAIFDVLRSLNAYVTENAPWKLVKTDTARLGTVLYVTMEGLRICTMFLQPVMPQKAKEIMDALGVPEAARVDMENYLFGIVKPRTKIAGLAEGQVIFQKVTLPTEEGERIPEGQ

[2] = biological target: Protein translocase subunit SecA (Escherichia coli (strain K12)) (UniProt P10408); test: Assay to Identify E. coli SecA ATPase Inhibitors; type: functional; set-up: scale not given: direction of the effect not stated beside the values; conditions: 30 µM
Protein translocase subunit SecA (Escherichia coli (strain K12)), sequence (P10408 whole entry): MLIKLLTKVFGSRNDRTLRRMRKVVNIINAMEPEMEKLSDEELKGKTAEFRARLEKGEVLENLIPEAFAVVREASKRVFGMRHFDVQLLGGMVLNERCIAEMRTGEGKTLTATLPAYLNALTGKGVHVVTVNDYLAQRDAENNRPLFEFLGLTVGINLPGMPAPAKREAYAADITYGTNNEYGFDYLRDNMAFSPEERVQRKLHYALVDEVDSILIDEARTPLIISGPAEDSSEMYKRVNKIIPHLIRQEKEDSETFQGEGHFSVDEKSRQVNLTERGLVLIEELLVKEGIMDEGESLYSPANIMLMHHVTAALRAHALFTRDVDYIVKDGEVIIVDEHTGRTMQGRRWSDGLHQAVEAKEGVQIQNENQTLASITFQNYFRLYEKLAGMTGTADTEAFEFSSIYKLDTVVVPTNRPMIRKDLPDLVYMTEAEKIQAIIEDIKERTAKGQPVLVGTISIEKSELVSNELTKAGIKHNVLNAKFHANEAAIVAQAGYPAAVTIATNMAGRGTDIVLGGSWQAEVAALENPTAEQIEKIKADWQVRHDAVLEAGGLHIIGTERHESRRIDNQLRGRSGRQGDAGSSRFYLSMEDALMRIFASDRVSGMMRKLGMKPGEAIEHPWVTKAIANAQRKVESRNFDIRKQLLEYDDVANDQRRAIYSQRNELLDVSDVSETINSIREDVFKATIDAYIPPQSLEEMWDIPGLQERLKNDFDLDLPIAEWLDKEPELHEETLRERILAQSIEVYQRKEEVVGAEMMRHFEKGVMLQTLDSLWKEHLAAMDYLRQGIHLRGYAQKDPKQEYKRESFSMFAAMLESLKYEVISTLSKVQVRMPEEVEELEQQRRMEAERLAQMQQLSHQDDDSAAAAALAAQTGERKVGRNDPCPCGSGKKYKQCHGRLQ

[3] = biological target: T2, Ubiquitin-activating enzyme e1, putative (Leishmania donovani (strain BPK282A1)) (UniProt E9BSI1); test: Leishmania donovani Ubiquitin Activating Enzyme (LdE1); type: functional; set-up: scale not given: direction of the effect not stated beside the values; conditions: 30 µM
T2 sequence (whole entry): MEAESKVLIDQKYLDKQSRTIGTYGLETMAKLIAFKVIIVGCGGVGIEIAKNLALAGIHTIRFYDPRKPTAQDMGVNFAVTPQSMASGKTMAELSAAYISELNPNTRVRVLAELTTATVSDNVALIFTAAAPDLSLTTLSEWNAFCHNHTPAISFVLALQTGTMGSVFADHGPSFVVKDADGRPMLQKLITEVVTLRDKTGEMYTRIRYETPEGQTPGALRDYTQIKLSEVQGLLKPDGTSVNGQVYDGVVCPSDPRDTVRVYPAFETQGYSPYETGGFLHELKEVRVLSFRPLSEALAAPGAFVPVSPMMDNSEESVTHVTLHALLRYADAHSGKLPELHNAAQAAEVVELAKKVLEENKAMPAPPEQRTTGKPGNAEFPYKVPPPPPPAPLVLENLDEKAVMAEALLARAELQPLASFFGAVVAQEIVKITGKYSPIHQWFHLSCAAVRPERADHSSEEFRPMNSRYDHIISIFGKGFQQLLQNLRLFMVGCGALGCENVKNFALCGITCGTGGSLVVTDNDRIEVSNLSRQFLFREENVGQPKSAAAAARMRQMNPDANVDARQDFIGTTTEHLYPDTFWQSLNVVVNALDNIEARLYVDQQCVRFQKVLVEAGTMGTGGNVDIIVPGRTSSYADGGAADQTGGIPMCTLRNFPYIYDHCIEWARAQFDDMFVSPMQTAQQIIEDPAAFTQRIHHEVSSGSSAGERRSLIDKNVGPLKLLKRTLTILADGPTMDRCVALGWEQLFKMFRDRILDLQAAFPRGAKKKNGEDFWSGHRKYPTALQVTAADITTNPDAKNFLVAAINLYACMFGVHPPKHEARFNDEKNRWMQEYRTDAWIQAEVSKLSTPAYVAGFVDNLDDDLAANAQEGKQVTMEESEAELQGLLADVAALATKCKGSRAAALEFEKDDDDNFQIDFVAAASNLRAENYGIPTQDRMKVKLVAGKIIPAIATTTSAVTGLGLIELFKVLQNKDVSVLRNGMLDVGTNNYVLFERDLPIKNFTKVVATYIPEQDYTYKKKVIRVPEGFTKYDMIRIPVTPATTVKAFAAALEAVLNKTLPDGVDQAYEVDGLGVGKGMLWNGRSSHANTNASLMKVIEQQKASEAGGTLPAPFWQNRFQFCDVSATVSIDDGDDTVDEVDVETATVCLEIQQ

[4] = biological target: T3, Aspartate--tRNA(Asp/Asn) ligase (Mycobacterium tuberculosis (strain ATCC 25618 / H37Rv)) (UniProt P9WFW3); test: Assay for Asp RNA synthetase-1 from Mycobacterium tuberculosis; type: functional; set-up: scale not given: direction of the effect not stated beside the values; conditions: 30 µM; note: in the data most compounds retested in dose-response had high values
T3 sequence (whole entry): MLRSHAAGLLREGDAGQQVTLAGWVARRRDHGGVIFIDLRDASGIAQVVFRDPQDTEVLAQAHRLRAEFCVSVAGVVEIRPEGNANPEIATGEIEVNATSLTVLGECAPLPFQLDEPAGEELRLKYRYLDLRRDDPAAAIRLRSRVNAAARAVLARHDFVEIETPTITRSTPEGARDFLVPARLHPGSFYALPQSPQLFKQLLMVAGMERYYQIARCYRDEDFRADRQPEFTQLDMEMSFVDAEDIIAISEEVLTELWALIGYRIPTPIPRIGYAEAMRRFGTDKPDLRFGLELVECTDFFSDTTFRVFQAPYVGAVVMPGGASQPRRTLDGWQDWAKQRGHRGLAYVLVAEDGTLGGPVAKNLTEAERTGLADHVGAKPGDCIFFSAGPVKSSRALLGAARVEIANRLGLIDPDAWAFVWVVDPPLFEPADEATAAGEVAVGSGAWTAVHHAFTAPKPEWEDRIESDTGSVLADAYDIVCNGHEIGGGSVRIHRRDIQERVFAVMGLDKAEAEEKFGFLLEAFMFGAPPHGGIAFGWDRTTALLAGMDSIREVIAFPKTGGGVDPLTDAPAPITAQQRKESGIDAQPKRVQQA

[5] = biological target: AMP-activated protein kinase, AMPK (Homo sapiens) (UniProt P54646+O43741+P54619+Q9UGJ0+Q9Y478+Q13131+Q9UGI9); test: AMP-dependent Kinase enzyme assay. An in vitro enzyme assay that detects ADP turnover that is directly proportional to AMPK activity. This uses naive AMPK that is activated during the assay with MK-8722; type: functional; set-up: scale not given: direction of the effect not stated beside the values; conditions: 30 µM
[6] = biological target: Sialic acid-binding Ig-like lectin 9 (Homo sapiens) (UniProt Q9Y336); test: Hs-Siglec9 ALPHAscreen SOP 20170721; set-up: scale not given: direction of the effect not stated beside the values; conditions: 10 µM
Sialic acid-binding Ig-like lectin 9 (Homo sapiens), sequence (Q9Y336 whole entry): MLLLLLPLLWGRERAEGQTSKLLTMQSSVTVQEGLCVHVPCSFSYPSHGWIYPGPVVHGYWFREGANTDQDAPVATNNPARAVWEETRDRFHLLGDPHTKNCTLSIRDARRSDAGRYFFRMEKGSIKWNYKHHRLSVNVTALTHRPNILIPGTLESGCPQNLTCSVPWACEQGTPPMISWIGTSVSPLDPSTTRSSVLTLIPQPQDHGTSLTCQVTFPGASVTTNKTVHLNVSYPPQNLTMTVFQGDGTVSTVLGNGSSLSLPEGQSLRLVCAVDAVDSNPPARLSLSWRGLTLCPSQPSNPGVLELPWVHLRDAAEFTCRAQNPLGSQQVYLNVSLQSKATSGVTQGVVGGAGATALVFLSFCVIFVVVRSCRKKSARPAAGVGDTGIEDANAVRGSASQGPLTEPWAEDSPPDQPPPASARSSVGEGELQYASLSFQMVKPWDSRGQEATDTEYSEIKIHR

Trypanosoma cruzi = test: Trypanosoma cruzi phosphomannomutase and mannose-1-phosphate guanylyltransferase assay; type: functional; set-up: scale not given: direction of the effect not stated beside the values; conditions: 10 µM
[7] = biological target: T4, Arginase-2, mitochondrial (Homo sapiens) (UniProt P78540); test: in vitro enzyme assay to detect the production of urea directly proportional to the activity of Arginase II; type: functional; set-up: scale not given: in the data most compounds retested in dose-response had high values; conditions: 33.3 µM
T4 sequence (whole entry): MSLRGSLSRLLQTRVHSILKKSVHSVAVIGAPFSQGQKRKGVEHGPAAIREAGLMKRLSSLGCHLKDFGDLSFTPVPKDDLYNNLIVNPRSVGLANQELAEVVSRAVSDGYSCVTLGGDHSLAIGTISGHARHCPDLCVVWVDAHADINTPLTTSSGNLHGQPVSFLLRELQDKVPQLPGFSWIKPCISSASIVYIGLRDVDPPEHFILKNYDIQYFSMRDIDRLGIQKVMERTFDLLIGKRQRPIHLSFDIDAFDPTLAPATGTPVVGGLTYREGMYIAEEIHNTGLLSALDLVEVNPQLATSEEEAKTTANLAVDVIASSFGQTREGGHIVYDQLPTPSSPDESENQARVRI

[8] = biological target: T5, Proteasome subunit beta (Trypanosoma cruzi) (UniProt O96673); test: Trypanosoma cruzi proteasome chymotrypsin-like activity (TcProtChymo) assay.; type: functional; set-up: scale not given: in the data most compounds retested in dose-response had high values; conditions: 9.37 µM
T5 sequence (whole entry): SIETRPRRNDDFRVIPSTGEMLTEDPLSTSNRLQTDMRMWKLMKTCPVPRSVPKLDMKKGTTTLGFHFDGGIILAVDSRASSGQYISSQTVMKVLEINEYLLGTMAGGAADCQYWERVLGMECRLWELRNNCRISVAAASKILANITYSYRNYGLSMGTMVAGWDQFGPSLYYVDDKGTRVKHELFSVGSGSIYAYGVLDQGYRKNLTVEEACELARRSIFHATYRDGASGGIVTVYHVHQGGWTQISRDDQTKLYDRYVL

N/A = test: Trypanosoma cruzi proteasome luciferase counter-screen; type: functional; set-up: scale not given: direction of the effect not stated beside the values; conditions: 9.37 µM
Homo sapiens = organism: Homo sapiens; test: To identify inhibition of the IFN signalling (Jak-Stat) pathway via expression of an eGFP reporter gene under the control of an IFN-stimulated response element (ISRE) containing MxA promoter.; type: functional; set-up: scale not given: direction of the effect not stated beside the values; conditions: 30 µM
[9] = biological target: Shiga toxin 2 (Escherichia coli O157:H7) (UniProt P09385+P09386); test: E. coli 0.157:H7 Shiga Toxin SOP - stx2 screening assay; type: functional; set-up: scale not given: direction of the effect not stated beside the values; conditions: 30 µM
[10] = biological target: T6, Tyrosyl-tRNA synthetase, putative (Trypanosoma cruzi (strain CL Brener)) (UniProt Q4DSP6); test: Trypanosoma cruzi tyrosyl tRNA synthetase (TcYRS) _High Tyrosine SOP; type: functional; set-up: scale not given: in the data most compounds retested in dose-response had high values; conditions: 30 µM
T6 sequence (whole entry): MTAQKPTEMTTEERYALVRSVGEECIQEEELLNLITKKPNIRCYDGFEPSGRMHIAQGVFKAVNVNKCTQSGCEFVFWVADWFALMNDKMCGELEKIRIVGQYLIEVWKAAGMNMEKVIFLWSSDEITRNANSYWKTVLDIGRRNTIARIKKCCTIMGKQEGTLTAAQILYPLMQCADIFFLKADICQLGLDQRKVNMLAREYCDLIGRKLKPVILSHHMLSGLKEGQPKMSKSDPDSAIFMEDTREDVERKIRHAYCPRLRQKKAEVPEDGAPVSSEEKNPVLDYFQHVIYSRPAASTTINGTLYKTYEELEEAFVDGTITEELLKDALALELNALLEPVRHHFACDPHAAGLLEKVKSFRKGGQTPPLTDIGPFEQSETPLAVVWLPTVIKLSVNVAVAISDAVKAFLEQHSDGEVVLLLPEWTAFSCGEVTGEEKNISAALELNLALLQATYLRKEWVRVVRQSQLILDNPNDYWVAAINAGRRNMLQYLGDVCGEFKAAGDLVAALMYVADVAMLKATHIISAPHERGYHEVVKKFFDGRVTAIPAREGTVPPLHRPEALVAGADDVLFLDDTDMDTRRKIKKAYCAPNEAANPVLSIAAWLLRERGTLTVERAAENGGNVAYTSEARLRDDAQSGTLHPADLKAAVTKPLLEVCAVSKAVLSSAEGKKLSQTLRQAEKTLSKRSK

[11] = biological target: T6, Tyrosyl-tRNA synthetase, putative (Trypanosoma cruzi (strain CL Brener)); test: Trypanosoma cruzi tyrosyl tRNA synthetase (TcYRS) SOP; type: functional; set-up: scale not given: direction of the effect not stated beside the values; conditions: 30 µM
[12] = biological target: Chromo domain-containing protein 1 (Saccharomyces cerevisiae (strain ATCC 204508 / S288c) (Baker's yeast)) (UniProt P32657); test: ScCHD-1 Enzyme Inhibition Assay; type: functional; set-up: scale not given: in the data most compounds retested in dose-response had high values; conditions: 30 µM
Chromo domain-containing protein 1 (Saccharomyces cerevisiae (strain ATCC 204508 / S288c) (Baker's yeast)), sequence (P32657 whole entry, the tested form may be a part): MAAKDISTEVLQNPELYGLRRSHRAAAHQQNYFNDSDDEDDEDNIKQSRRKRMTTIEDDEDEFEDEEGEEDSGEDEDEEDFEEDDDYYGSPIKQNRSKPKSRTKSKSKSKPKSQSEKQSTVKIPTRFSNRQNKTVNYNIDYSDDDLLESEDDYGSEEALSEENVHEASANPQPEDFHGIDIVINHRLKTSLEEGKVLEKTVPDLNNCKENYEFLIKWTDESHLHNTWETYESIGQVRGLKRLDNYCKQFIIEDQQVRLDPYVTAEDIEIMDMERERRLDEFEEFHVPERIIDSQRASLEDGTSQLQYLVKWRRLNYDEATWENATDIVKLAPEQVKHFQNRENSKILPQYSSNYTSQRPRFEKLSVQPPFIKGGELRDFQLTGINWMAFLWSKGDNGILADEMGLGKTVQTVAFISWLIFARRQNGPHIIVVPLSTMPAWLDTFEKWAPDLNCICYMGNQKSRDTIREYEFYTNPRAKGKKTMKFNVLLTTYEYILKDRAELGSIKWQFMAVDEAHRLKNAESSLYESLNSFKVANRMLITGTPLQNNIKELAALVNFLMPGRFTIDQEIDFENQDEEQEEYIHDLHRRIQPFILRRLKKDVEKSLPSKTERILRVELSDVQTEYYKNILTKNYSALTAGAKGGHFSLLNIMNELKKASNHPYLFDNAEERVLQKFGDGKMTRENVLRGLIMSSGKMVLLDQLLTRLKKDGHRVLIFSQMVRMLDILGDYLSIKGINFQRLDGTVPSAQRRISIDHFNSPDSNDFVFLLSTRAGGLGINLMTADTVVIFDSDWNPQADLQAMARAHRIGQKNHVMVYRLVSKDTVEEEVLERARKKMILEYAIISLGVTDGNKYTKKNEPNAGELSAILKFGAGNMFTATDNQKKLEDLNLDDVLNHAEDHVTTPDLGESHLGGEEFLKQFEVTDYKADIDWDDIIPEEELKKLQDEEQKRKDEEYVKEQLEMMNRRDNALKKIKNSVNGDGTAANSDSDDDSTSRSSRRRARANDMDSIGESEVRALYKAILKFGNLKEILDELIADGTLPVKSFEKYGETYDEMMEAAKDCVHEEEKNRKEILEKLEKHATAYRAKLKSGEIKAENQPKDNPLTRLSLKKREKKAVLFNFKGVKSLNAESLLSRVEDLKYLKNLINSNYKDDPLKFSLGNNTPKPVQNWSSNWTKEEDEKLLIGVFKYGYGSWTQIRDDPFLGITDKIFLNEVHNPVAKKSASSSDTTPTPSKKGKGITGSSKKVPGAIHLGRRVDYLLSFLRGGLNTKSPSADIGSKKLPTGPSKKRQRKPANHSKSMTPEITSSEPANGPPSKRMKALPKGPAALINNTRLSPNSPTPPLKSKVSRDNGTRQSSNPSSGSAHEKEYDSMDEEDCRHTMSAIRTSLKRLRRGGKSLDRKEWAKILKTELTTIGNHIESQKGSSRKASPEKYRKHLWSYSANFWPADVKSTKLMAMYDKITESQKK

| Structure (SMILES) | PXC50 ([1]; MAX_EFFECT 19.58174905) | PXC50 ([1]; MAX_EFFECT 31.74946004) | PXC50 ([1]; MAX_EFFECT 4.081632653) | PXC50 ([1]; MAX_EFFECT 6.313131313) | Percent Effect [2] [%] | Percent Effect [3] [%] | Percent Effect [4] [%] | Percent Effect [5] [%] | Percent Effect [6] [%] | Percent Effect (Trypanosoma cruzi) [%] | Percent Effect [7] [%] | Percent Effect [8] | Percent Effect (N/A) | Percent Effect (Homo sapiens) [%] | Percent Effect [9] [%] | Percent Effect [10] [%] | Percent Effect [11] [%] | Percent Effect [12] [%] |
| --- | --- | --- | --- | --- | --- | --- | --- | --- | --- | --- | --- | --- | --- | --- | --- | --- | --- | --- |
| NC1CC1c1ccc(Cl)cc1Cl (configuration not stated) | < 3 | < 3 |  |  |  |  |  |  |  |  |  |  |  |  |  |  |  |  |
| Cc1nc(N2C[C@@H]3CCN(C)[C@@H]3C2)c2ccsc2n1 |  |  | < 4 | < 4 |  |  |  |  |  |  |  |  |  |  |  |  |  |  |
| CO[C@@H]1CN(Cc2scnc2C)[C@@H]2CCCO[C@@H]21 |  |  |  |  | -5.71 | 2.7 | -1.4 | -6.24 | 4.17 | 2.25 | 3.72 | 82% and 78.2% and 80% | 19.6% and 16.4% | -7.25 | 8.62 | 6.45 | 8.64 | -1.19 |
| COc1cc(OC)c(C2SCC(=O)Nc3n[nH]cc32)cc1OC (configuration not stated) |  |  |  |  | -4.64 | 5.26 | 10.6 | 15.2 | 0.428 | -0.682 | -7.1 | 9.11% |  | 20.6 | 10.6 | 2.13 | 2.6 | -1.49 |
| CCN1CCC2(COCc3cnc(NCC4CC4)nc32)C1 (configuration not stated) |  |  |  |  | 1.53 | 0 | 0.296 | -4.7 | 2.85 | 5.95 | -2 | 3.68% |  | 18.1 | -28.9 | 0 | 8.64 | -0.871 |
| CN1C(=O)C2(CCN(CC3CC3)CC2)c2ccccc21 |  |  |  |  | -0.0958 | 10.8 | -2.95 | -1.71 | -10.2 | -6.16 | 0.955 | 16.4% |  | -8.93 | -0.91 | 2.16 | 17.9 | -2.43 |
